This is part of a sample that, as a whole, favours compounds with a hit. Of some 83,000 tested, about 20% had one in any assay.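 Single-concentration screen, 48 h exposure, 96-well plates. Endpoint: percent growth. Below 10 = active.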 Values without a mark were called inactive. The source made the active and inactive calls.

The assay deals with U251 CNS. Description: NCI-60 one-dose screen, 48 h (100 = growth as untreated, 0 = no growth, -100 = all killed). The following applies: 10 µM unless noted. The procedure: Growth inhibition of the U251 human tumor cell line is measured as a screen for anti-cancer activity. Cells are grown in 96 well plates and exposed to the test compound for 48 hours. Compounds are tested at a single concentration, which is 10^-5 M for most compounds. The reported endpoint is percent growth (GI% or GIPRCNT), where numbers from 0 - 100% represent growth inhibition, and numbers from -100% - 0 represent cell death. For example, a value of 40 represents 60% growth inhibition. A value of 0 means no net growth occurred over the course of the experiment. A value of -40 indicates 40% of cells at the beginning of the experiment died by the end of the experiment. A value of -100 means all cells are dead at the end of the experiment.
NCI-60 Human Tumor Cell Lines Screen was performed using the standard one-dose NCI protocol, which is described in more detail at https://dtp.cancer.gov/discovery_development/nci-60/default.htm.
Compounds with GIPRCNT values below 10 were considered active. Activity score was based on GIPRCNT using the following formula: […]
Score is 0 for GIPRCNT values of 100 or above, 50 for GIPRCNT values of 0, and 100 for GIPRCNT values of -100.
Turning to `CC1(O)CCCCCC1`, the growth was 101%.

Turning to `S=c1[nH]c2cc(Cl)ccc2s1`, the growth was 101%.

For the compound `CCCOS(=O)(=O)c1ccccc1`, the growth was 106%.

As for `CCSc1nc2ccccc2o1`, the growth is 101%.

As for `Nc1cccc2cccc([N+](=O)[O-])c12`, the growth was 101%.

Take `O=C(c1ccccc1)N(CCCl)C(=O)N(CCCl)C(=O)c1ccccc1`: the growth was 102%.

Turning to `CCC1C[N+]2=C(c3cc(OC)c(OC)cc3CC2)c2c1cc1n2CCc2cc(OC)c(OC)cc2-1` (stereo not given), the growth was 22.7%.

For `O=C1/C(=C/c2ccccc2)CCC/C1=C\c1ccccc1`, the growth is 66.2%.

Consider `CC(C)Nc1ccc(Nc2ccc(NC(C)C)cc2)cc1`, for which the growth is 16.9%.

On to `CCN1CCCC(Nc2cc(C)nc(/N=C(/N)Nc3ccc(Cl)c(Cl)c3)n2)C1` (stereo not given), for which the growth is -82.4% (active).

As to `c1csc(-c2[nH]nc3c2CCc2ccccc2-3)c1`, the growth is 78.1%.

In the case of `O=C(/C=C/C(Cl)(Cl)Cl)Nc1ccc(Cl)cc1`, the growth is 100%.

For `O=C(Nc1ccc(Cl)c(Cl)c1)Nc1ccccc1O`, the growth was 85.7%.

For `CC(C)(C)c1ccc(O)c(-c2ccccc2)c1`, the growth was 96.3%.

Turning to `COc1cc(NCc2ccc3nc(N)nc(N)c3c2C)cc(OC)c1OC` (tested in a mixture with another compound), the growth is 31.2%.

Turning to `O=C(c1ccccc1)C(Br)[N+](=O)[O-]` (stereo not given), the growth was 84.2%.

For the compound `COC(=O)c1nc(=S)[nH]c(C(=O)OC)c1C(=O)c1ccc(Cl)c(Cl)c1`, the growth is 103%.

On to `CCc1cccc(CC)c1N1C(=O)C=CC1=O`, for which the growth was 100%.

For the compound `N#CCc1cccc2ccccc12`, the growth is 108%.

With `OC(c1cc(-c2ccc(Cl)cc2)nc2c(Cl)cccc12)C1CCCCN1` (stereo not given), the growth was -89% (active).

On to `CCCN(CCC)C(=O)c1ccc(C)cc1`, for which the growth was 85.5%.

Turning to `CN(C)c1ccc(/C=C/c2ccnc3ccccc23)cc1`, the growth is 38.3%.

In the case of `O=C/C=C/c1ccc([N+](=O)[O-])cc1`, the growth was 95.5%.

For the compound `O=C1c2ccccc2C(=O)c2c(O)c(Cl)cc(O)c21`, the growth is 38%.

Take `CCCCN(CCCC)CCCCCCCCCCO`: the growth was 102%.

As for `Oc1ccc2c(c1)CCc1ccccc1-2`, the growth was 95.9%.

Consider `COC(=O)Nc1nc2ccc(C3(c4ccc(F)cc4)OCCO3)cc2[nH]1`, for which the growth is 13.9%.

Take `CC(C)(C)CC(C)(C)c1ccc(OCCOCCSC(=N)N)cc1`: the growth is 35.9%.

Consider `NCCCN(CCCN)CCCNCc1c2ccccc2c(CNCCCN(CCCN)CCCN)c2ccccc12`, for which the growth was 115%.

As to `OCCOSCCO`, the growth was 101%.

On to `O=C1Nc2ccc(Br)cc2C1=O`, for which the growth is 98.5%.

Consider `CC/C(=C(/CC)c1ccc(O)cc1)c1ccc(O)cc1`, for which the growth is 42.5%.

`Cc1ccc2c(c1)sc(-c1ccc(N(C)C)cc1)[n+]2C`: the growth is -2.09% (active).

Turning to `Cc1nnc(N/N=C/c2ccc([N+](=O)[O-])o2)[nH]c1=O`, the growth was 4.33% (active).

Turning to `CC1(C)OC2C(COC(c3ccccc3)(c3ccccc3)c3ccccc3)OC(c3c[nH]c4c(N)ncnc34)C2O1` (stereo not given), the growth is 56.7%.

`COc1ccc2nc3cc([N+](=O)[O-])ccc3c(NNc3ccccc3)c2c1`: the growth is 29.1%.

With `CCCCC(C=O)(C=C=C(C)C)CC` (stereo not given), the growth was 96.8%.

Regarding `c1ccc(C2NCCNC2c2ccccc2)cc1` (stereo not given), the growth was 107%.

As for `COC(=O)c1cc([N+](=O)[O-])cc([N+](=O)[O-])c1Cl`, the growth was 9.52% (active).

With `O=C(/C=C/c1ccccc1)c1ccccc1O`, the growth is 61.1%.

For the origin of these results see PubChem BioAssay (NCI).
